From ChEMBL document CHEMBL3988442, “University of Dundee, Small-Polar-MMV Screening Library” (2021)

target: Shiga toxin 2 (Escherichia coli O157:H7) (UniProt P09385+P09386); test: E. coli 0.157:H7 Shiga Toxin SOP - stx2 screening assay; format: functional; parameters: scale not given: direction of the effect not stated beside the values; details: 30 µM

Row | Structure (SMILES) | Percent Effect
1 | c1cnn(CC2CCCCN2Cc2cn3ccsc3n2)c1 (stereo not given) | -12.1%
2 | c1csc(-c2nc(CN3CCn4c(nnc4C4CC4)C3)co2)c1 | 1.36%
3 | Cn1cnnc1C1CCCN(C(=O)c2ccccc2Cl)C1 (stereo not given) | 22.4%
4 | CC(=O)N1CCCN(C(=O)c2oc(Br)cc2C)CC1 | -13.6%
5 | CCCS(=O)(=O)N1CCO[C@H]2[C@H](OCc3ccccn3)CC[C@@H]21 | -8.66%
6 | O=C(C1CCOC1)N1CC[C@@H](O)[C@@H]1Cc1ccccc1 (stereo not given in full) | -16.7%
7 | Cc1nn(-c2ccccc2)cc1C(=O)N1CCCC(n2cccn2)C1 (stereo not given) | -27.4%
8 | O=C(c1ccoc1)N1CC[C@H]2OCC[C@@]2(COc2ncccc2F)C1 | 3.1%
9 | O=S(=O)(NC1=NCN(CCc2cccs2)CN1)c1ccc(F)cc1 | -18.8%
10 | N#Cc1cccc(S(=O)(=O)N2CCCCC2CCN2CCCC2=O)c1 (stereo not given) | -20.4%
11 | CCNC(=O)N1CCCCC1CCO (stereo not given) | -15.4%
12 | CCC(NC(=O)CC(F)(F)F)c1ccccc1OCC(=O)N1CCCC1 (stereo not given) | -16.8%
13 | O=C(COc1ccc(C(F)(F)F)cc1)NS(=O)(=O)c1cccnc1 | 15%
14 | CC(O)CN(CC(=O)NC(=O)NCC(F)(F)F)c1ccccc1 (stereo not given) | 29.2%
15 | Cn1cc(-c2cnc(N3CCOCC3)nc2)cc1C(=O)N1CCOCC1 | -3.46%
16 | CC(CNC(=O)c1ccc(Cl)cc1I)N1CCCC1 (stereo not given) | -18.5%
17 | CSc1ncc(C(=O)N2C[C@H]3CC[C@@H]2CN(Cc2ccccc2)C3)cn1 | -17.1%
18 | N#Cc1cccnc1NCCNC(=O)N1CCCC(C(F)(F)F)C1 (stereo not given) | -17.9%
19 | O=C1N(CC2CC2)CCC12CCN(c1ncccn1)CC2 | -4.25%
20 | Cn1cc(CN2CC[C@@H]3[C@@H](CCC(=O)N3CCc3c[nH]cn3)C2)cn1 | -37.6%

Row | Structure (SMILES) | Percent Effect
21 | OC(CN1CCCCCCC1)c1ccc(F)cc1 (stereo not given) | 10.8%
22 | CCC1(CC)Cc2ccccc2-c2nc(CN(C)C)nc(O)c21 | -1.34%
23 | COCCCN(C)C1CCCN(Cc2noc(C)n2)C1 (stereo not given) | -16.4%
24 | O=S(=O)(NCC1CCN(c2ccccn2)CC1)c1ccccc1F | -13.6%
25 | CCOc1ccc(NC(=O)NCc2csc(NC)n2)cc1C | -26.6%
26 | CC(C)NC(=O)N1CCC2(CC(C(=O)NCc3cccnc3)=NO2)C1 (stereo not given) | -11.6%
27 | C[S+]([O-])c1nncn1CC(=O)c1ccc2c(c1)CCO2 (stereo not given) | -38.1%
28 | CCOc1c(Cl)cccc1NCc1cc(C)on1 | -64.7%
29 | Cc1cnn(C2CCCN(C(=O)c3ccn(C)c(=O)c3)C2)c1 (stereo not given) | 22%
30 | O=C(NC(Cc1ccsc1)c1nccs1)C1CCOCC1 (stereo not given) | 15.3%
31 | Cc1ccc(CN2CC[C@H]3C[C@@H](c4nc(C5CC5)cs4)O[C@@H]3C2)o1 | -16.4%
32 | CN(C)S(=O)(=O)N1CCC(Oc2ccc(C#N)cc2)CC1 | -1.14%
33 | CC(=O)c1c(F)cccc1N1CCC(CS(N)(=O)=O)CC1 | -2.68%
34 | Cc1csc(N2CCN(Cc3cnc(C)s3)CC2C)n1 (stereo not given) | 13.7%
35 | COc1ccc(C(=O)NS(=O)(=O)c2cncc(Br)c2)cc1OC | 3.4%
36 | CCCc1n[nH]c(C2CN(CCn3cccn3)CCO2)n1 (stereo not given) | 6.67%
37 | CN1CC2(CCN(Cc3ccoc3)CC2)COc2ccccc2S1(=O)=O | -18.6%
38 | Cc1nn(C)c(N(C)C)c1CNCc1ccccc1Cn1cncn1 | 10.9%
39 | COCCNC(=O)C(C)n1cc(Br)cn1 (stereo not given) | -44.4%
40 | CNC(=O)[C@@]12CCO[C@@H]1CCN(Cc1scnc1C)C2 | -2.91%
